The values below come from PubChem BioAssay (NCATS).

Inconclusive results are not listed. Entries that show only a call come without a potency. Active and inactive are the calls of the source. Calls come from the whole dose curve; as a rule, active = well fitted curve in the direction sought with a large enough effect in the signal ratio, with a control signal flat (not every such curve was filed as active); inconclusive = small, poorly fitted or top-dose-only effect, or effect the other way, or a change in a side signal; inactive = no such curve, though single readings can be large or run the other way; the % refers to the signal ratio.

For this experiment, the target named is Peroxisome proliferator-activated receptor gamma (Homo sapiens) (UniProt P37231). In words: qHTS assay for small molecule agonists of peroxisome proliferator-activated receptor gamma signaling (AID 588536). The following applies: HEK293 PPARg-UAS-bla, beta-lactamase ratio, 16 h; series mostly up to 76.7 µM. An excerpt: NIH Chemical Genomics Center [NCGC] U.S. Environmental Protection Agency [EPA] National Institutes of Environmental Health Sciences [NIEHS] National Toxicology Program [NTP] NCGC Assay Overview The Peroxisome proliferator-activated receptors (PPARs) are lipid-activated transcription factors of the nuclear receptor superfamily with three distinct subtypes namely PPAR alpha, PPAR delta (also called PPAR beta) and PPAR gamma. All these subtypes heterodimerizes with Retinoid X receptor (RXR) and these heterodimers regulate transcription of various genes. PPAR-gamma (glitazone receptor) agonists have been used in the treatment of type 2 diabetes and dyslipidaemia. It is involved in the regulation of glucose and lipid metabolism. PPAR-gamma activates certain genes like Paraoxonase 1 which is responsible for hydrolyzing organophosphates. PPAR-gamma agonists may also be therapeutically important in the treatment of coronary artery disease, obesity and cancer and atherosclerosis.
Chain of Peroxisome proliferator-activated receptor gamma (Homo sapiens) (P37231 whole entry, looked up): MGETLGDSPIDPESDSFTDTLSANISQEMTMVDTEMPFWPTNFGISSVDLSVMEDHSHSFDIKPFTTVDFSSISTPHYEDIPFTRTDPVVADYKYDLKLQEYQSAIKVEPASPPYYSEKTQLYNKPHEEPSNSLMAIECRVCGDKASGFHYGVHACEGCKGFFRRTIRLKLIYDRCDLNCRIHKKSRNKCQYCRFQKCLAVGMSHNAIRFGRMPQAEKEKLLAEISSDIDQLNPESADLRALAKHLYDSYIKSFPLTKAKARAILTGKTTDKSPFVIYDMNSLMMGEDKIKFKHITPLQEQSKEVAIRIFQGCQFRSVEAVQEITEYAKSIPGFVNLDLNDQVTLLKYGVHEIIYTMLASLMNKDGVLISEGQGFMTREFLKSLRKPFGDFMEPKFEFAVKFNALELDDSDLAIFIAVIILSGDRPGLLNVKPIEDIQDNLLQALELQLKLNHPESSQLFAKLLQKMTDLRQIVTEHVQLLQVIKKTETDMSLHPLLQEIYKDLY
NCGC Assay Protocol Summary Using a beta-lactamase reporter-gene under control of Peroxisome Proliferator-Activated-gamma (PPAR-gamma) response element, a cell-based assay [GeneBLAzer PPAR-gamma-UAS-bla assay developed by Invitrogen] was used to measure PPAR-gamma ligands signaling. GeneBLAzer PPAR-gamma-UAS-bla-HEK293 cells were used with assay medium containing 1% charcoal/dextran treated FBS. The assay was performed in clear bottom black Greiner 1536-well plates. Rosiglitazone was used in the screen as the positive control. Library compounds were measured for their ability to stimulate the reporter gene activity. Compounds were screened in a titration series in 1536-well format. The fluorescence intensity (405 nm excitation, 460/530 nm emission) was measured using an EnVision plate reader. Data was normalized relative to Rosiglitazone control (2 uM, 100%), and DMSO only wells (basal, 0%). Concentration-response titration points for each compound were fitted to the Hill equation yielding concentrations of half-maximal stimulation (EC50) and maximal response (efficacy) values. qHTS protocol for PPAR-gamma beta-lactamase assay in agonist mode [Step] [Parameter] [Value] [Description] 1. Reagent; 6 uL; 3000 cells/well 2. Incubation; 37 C for 6 - 6.5 hrs 3. Compounds; 23 nL; 0.59 nM to 92 uM 4. Controls (Rosiglitazone); 23 nL, - One column with dose response, start 19 uM, 1:3 dilutions in duplicates - Final concentrations of 2 uM and 0.5 uM in two columns 5. Incubation; 37 C for 16 hrs 6. Detection reagent; 1 uL of CCF4-dye 7. Incubation; RT for 2 hrs 8. Detection; Fluorescence; Envision plate reader
In general terms: qHTS replaces the single test concentration by a dilution series.
Take `COCc1cnc(C2=NC(C)(C(C)C)C(=O)N2)c(C(=O)O)c1` (stereo not given): the Potency result was “inactive”. `CCOP(=S)(S)OCC`: the Potency result is “inactive”. The result for `COCC(=O)N(c1c(C)cccc1C)[C@H](C)C(=O)OC` reads “inactive”. `COC[C@H](C)N(C(=O)CCl)c1c(C)csc1C`: the Potency result is “inactive”. As to `COC(=O)c1ccccc1CS(=O)(=O)NC(=O)Nc1nc(OC)cc(OC)n1`, the Potency result was “inactive”. Turning to `CC(C)COP(=O)(OCC(C)C)OCC(C)C`, the Potency result is “inactive”.

`CCOP(=S)(OCC)SCC(=O)NC(C)C`: the Potency entry was “inactive”. The result for `CCOP(=S)(OCC)Oc1nc(Cl)n(C(C)C)n1` reads “inactive”.

As to `O=P(O)(O)CCCl`, the Potency entry was “inactive”. On to `CC1(C)[C@H](C=C(Cl)Cl)[C@H]1C(=O)O[C@H](C#N)c1ccc(F)c(Oc2ccccc2)c1`, for which the Potency result is “inactive”. For `C=C(C)C(=O)OCC(CC)CCCC` (stereo not given), the Potency entry is “inactive”. The result for `c1cc(OCC2CO2)cc(OCC2CO2)c1` (stereo not given) reads “inactive”; that for `CC1(C)Cc2cccc(O)c2O1`, “inactive”. In the case of `O=CNC(N1CCN(C(NC=O)C(Cl)(Cl)Cl)CC1)C(Cl)(Cl)Cl` (stereo not given), the Potency result is “inactive”. For the compound `Cc1cc(Cl)ccc1N=CN(C)C`, the Potency result was “inactive”. For the compound `CNC(=O)Oc1ccc(N(C)C)c(C)c1`, the Potency result is “inactive”. The value for `CCNc1nc(Cl)nc(NC(C)(C)C)n1` was “inactive”. The result for `CCOP(=O)(OCC)OP(=O)(OCC)OCC` reads “inactive”. For `CCSC(=O)N(CC)C1CCCCC1`, the Potency entry was “inactive”. On to `CN1COCN(Cc2cnc(Cl)s2)/C1=N\[N+](=O)[O-]`, for which the Potency result is “inactive”. The value for `O=C(O)C(F)(F)C(F)(F)C(F)(F)C(F)(F)C(F)(F)C(F)(F)C(F)(F)C(F)(F)F` was “inactive”.

Turning to `Cn1cc(-c2ccccc2)c(=O)c(-c2cccc(C(F)(F)F)c2)c1`, the Potency result was “inactive”. The result for `C1=Cc2cccc3cccc1c23` reads “inactive”; that for `CNC(=O)N(C)c1nc2ccccc2s1`, “inactive”; that for `O=C(O)c1c(Cl)ccc2cc(Cl)cnc12`, “inactive”. The value for `CCCCC(CC)COC(=O)Cl` (stereo not given) was “inactive”. Turning to `COc1cc(OC)nc(NC(=O)NS(=O)(=O)c2ncccc2OCC(F)(F)F)n1`, the Potency entry was “inactive”. Regarding `COc1cccc(C(=O)NN(C(=O)c2cc(C)cc(C)c2)C(C)(C)C)c1C`, the Potency entry was “inactive”. Turning to `Brc1c(Br)c(Br)c(Br)c(Br)c1Br`, the Potency result is “inactive”. The result for `CCNc1nc(NC(C)(C)C)nc(SC)n1` reads “inactive”.

As for `CCC(C)Nc1c([N+](=O)[O-])cc(C(C)(C)C)cc1[N+](=O)[O-]` (stereo not given), the Potency result is “inactive”. The result for `Cn1c(-c2ccccc2)cc(-c2ccccc2)[n+]1C` reads “inactive”; that for `COP(=O)(OC)SCn1c(=O)oc2cc(Cl)cnc21`, “inactive”. For `CCNc1nc(NC(C)C)nc(SC)n1`, the Potency result was “inactive”. Turning to `c1cc2c3c(cccc3c1)CC2`, the Potency entry is “inactive”. Turning to `CCS(=O)(=O)c1cccnc1S(=O)(=O)NC(=O)Nc1nc(OC)cc(OC)n1`, the Potency entry was “inactive”. The value for `CC1(C)CC/C(=C\c2ccc(Cl)cc2)C1(O)Cn1cncn1` (stereo not given) was “inactive”; that for `CCOP(=O)(OCC)SCSP(=S)(OCC)OCC` was “inactive”; that for `Cc1c(F)c(F)c(COC(=O)C2C(/C=C(\Cl)C(F)(F)F)C2(C)C)c(F)c1F` (stereo not given) was “inactive”. Take `CCCOc1nn(C(=O)NS(=O)(=O)c2ccccc2C(=O)OC)c(=O)n1C`: the Potency entry was “inactive”.
